Results taken from PubChem BioAssay AID651658 (Broad Institute, 2012).
Among all 340,000 compounds or so, about 5,100 (1.5%) were called active. Shown is part of a subset that was picked to be rich in actives. Values without a mark were called inactive.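 How the source made its calls: active means mean Tm shift, scaled 0 neutral to 100 positive control, at about 1.3% or above, every replicate too (limit read from the data); inconclusive means no clear call, values can overlap the other calls; inactive means the rest.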

Biological target: Fibroblast growth factor 22 (Homo sapiens) (UniProt Q9HCT0)
Test: binders of human FGF22 protein, primary screen, FGF22 synaptogenesis inhibitor project, biophysical, thermal shift, single point (AID 651658)
Settings: recombinant FGF22 thermal shift, SYPRO orange fluorescence; at 9.99 µM; active compounds read high; percent of sucrose octasulfate shift, DMSO zero

Fibroblast growth factor 22 (Homo sapiens), sequence (Q9HCT0 whole entry, looked up): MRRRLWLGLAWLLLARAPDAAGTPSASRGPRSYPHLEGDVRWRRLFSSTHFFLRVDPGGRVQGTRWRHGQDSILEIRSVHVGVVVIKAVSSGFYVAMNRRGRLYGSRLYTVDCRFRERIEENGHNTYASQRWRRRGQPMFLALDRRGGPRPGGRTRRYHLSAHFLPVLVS

| Compound | activity (Tm shift, normalised) |
| --- | --- |
| CCS(=O)(=O)N1CCC2(CC1)CN(Cc1ccc3c(c1)OCO3)[C@H](CO)c1[nH]c3cc(OC)ccc3c12 | 0.042% |
| C[C@@H](O)C#Cc1ccc([C@H]2[C@@H](CO)N3CCCCN(S(=O)(=O)c4ccccc4)C[C@@H]23)cc1 | -0.117% |
| O=C(Nc1ccc(C(F)(F)F)cc1)N[C@@H]1CC[C@H](CC(=O)N2CCCCC2)O[C@H]1CO | -0.164% |
| CC(CNC(=O)Cn1cnc2c(OCc3ccccc3)ncnc21)c1ccccc1 (stereo not given) | -0.208% |
| Cc1ccc(-c2ccc(/C=N/NC(=O)CN3CCOCC3)o2)cc1[N+](=O)[O-] | -0.102% |
| Cc1c(CCOC(=O)CC23CC4CC(CC(C)(C4)C2)C3)sc[n+]1Cc1ccc([N+](=O)[O-])cc1 | -0.223% |
| CN1C(=O)c2cc(NC(=O)c3ccc4c(c3)OCO4)ccc2OC[C@@H]2O[C@H](CC(=O)O)CC[C@H]21 | 0.218% |
| Oc1ccc(-c2nncn2-c2ccccc2)cc1 | 43.1% (active) |
| C[C@H](CO)N1C[C@H](C)[C@H](CN(C)Cc2ccc(C(=O)Nc3ccccc3N)cc2)Oc2c(NC(=O)Nc3ccccc3)cccc2C1=O | -0.326% |
| Cc1ccc(NC(=O)CN(C)CC(=O)Nc2cccc(F)c2)cc1[N+](=O)[O-] | 43.3% (active) |
| CCN(c1ccccc1)S(=O)(=O)c1ccc(N)cc1 | -0.161% |
| C[C@@H]1CN([C@H](C)CO)C(=O)c2cc(NC(=O)C3CCCCC3)ccc2O[C@H]1CN(C)C(=O)Nc1ccccc1 | -0.036% |
| CC1CN(C(=S)Nc2ccc(Br)cc2Cl)CC(C)O1 (stereo not given) | 0.064% |
| O=C(NCC[C@@H]1CC[C@H](NC(=O)C2CC2)[C@H](CO)O1)c1cnccn1 | 0.118% |
| COCC(=O)Nc1ccc2c(c1)OC[C@H](C)N(Cc1ccccc1)C[C@H](C)[C@@H](OC)CN(C)C2=O | -0.276% |
| O=C(CC(c1ccccc1)c1ccccc1)NCC(O)c1ccc([N+](=O)[O-])cc1 (stereo not given) | -0.099% |
| Cc1ccc2[nH]c(=O)c(CN3CCCCC3)c(-c3ccccc3)c2c1 | 43.2% (active) |
| CN(c1ccccc1)S(=O)(=O)c1cc(C(=O)OCC(=O)N2CCN(C(=O)c3ccco3)CC2)ccc1Cl | 43.1% (active) |
| CN(C)C(=O)C[C@H]1C[C@@H]2c3cc(NC(=O)CC4CC4)ccc3O[C@@H]2[C@@H](CO)O1 | -0.027% |
| CCOC(=O)C1=C(CC)OC(N)=C(C#N)C1c1ccc(F)cc1F (stereo not given) | 43.8% (active) |
| CN(c1ccccc1)S(=O)(=O)c1ccc(C(=O)N2CCN(c3ccccc3Cl)CC2)cc1 | -0.343% |
| O=C(C[C@H]1C[C@H]2c3cc(NC(=O)Nc4ccccc4F)ccc3O[C@H]2[C@H](CO)O1)NCc1ccccn1 | 0.07% |
| Cc1ccc(NC(=O)C(c2ccccc2)N2CCN(C(=O)c3ccco3)CC2)cc1 (stereo not given) | -0.162% |

| Compound | activity (Tm shift, normalised) |
| --- | --- |
| C[C@@H]1CN([C@H](C)CO)S(=O)(=O)c2ccc(-c3ccccc3)cc2O[C@@H]1CN(C)C(=O)CC1CC1 | -0.061% |
| COc1ccc(C[C@@H]2CCc3cnnn3COC[C@H](c3ccccc3)NC2=O)cc1 | 0.006% |
| Cc1cc(C(=O)Nc2ccc3c(c2)C(=O)N(C)[C@@H]2CC[C@H](CC(=O)NC4CCCC4)O[C@@H]2CO3)no1 | 0.414% |
| COc1cccc(-c2ccc(CC[C@H]3O[C@H]4CC[C@@H](CO)O[C@H]4C[C@@H]3NS(C)(=O)=O)cc2)c1 | -0.835% |
| CS(=O)(=O)Nc1cccc(C2=NN(S(=O)(=O)c3ccccc3)C(c3cccs3)C2)c1 (stereo not given) | 0.242% |
| Cc1ccc(S(=O)(=O)N(Cc2ccccc2)c2ccccn2)cc1[N+](=O)[O-] | -0.192% |
| CN1CCN(C(=O)c2ccc(-c3ccc(Br)cc3)o2)CC1 | -0.078% |
| N#CCC(=O)NC(=O)NCC1CC1 | 45.2% (active) |
| Cc1ccc(C(C[N+](=O)[O-])c2c(C)cc3ccccn23)cc1 (stereo not given) | 43.8% (active) |
| CC(C)CC#Cc1cnc2c(c1)C(=O)N([C@@H](C)CO)C[C@H](C)[C@@H](CN(C)C(=O)c1cccc(F)c1)O2 | -0.381% |
| N#C/C(=C/c1ccc(N2CCCCC2)o1)C(=O)NCCc1c[nH]c2ccccc12 | -0.174% |
| O=C(C[C@H]1CC[C@H]2[C@@H](COC[C@H](O)CN2Cc2ccncc2)O1)NCC1CC1 | -0.243% |
| CCS(=O)(=O)Nc1ccc2c(c1)C(=O)N(C)[C@H]1CC[C@@H](CC(=O)Nc3ccccc3)O[C@H]1CO2 | 0.176% |
| C[C@H](CO)N1C[C@H](C)[C@H](CN(C)C(=O)Nc2ccc3c(c2)OCO3)Oc2cc(C#Cc3ccncc3)ccc2S1(=O)=O | -0.273% |
| CCCNC(=O)C[C@H]1CC[C@@H]2[C@H](COC[C@H](O)CN2S(=O)(=O)c2ccccc2F)O1 | -0.049% |
| C[C@@H]1CCCCO[C@@H](CN(C)C(=O)CCCN(C)C)[C@@H](C)CN([C@H](C)CO)C(=O)c2cc(NC(=O)CCCN(C)C)ccc2O1 | -0.145% |
| Cc1cccc(CN2CCN(C3CN(Cc4cn(Cc5cc(C)cc(C)c5)nn4)S(=O)(=O)C3)CC2)c1 (stereo not given) | -0.326% |
| CCCC1(C(=O)OC)NC(c2ccco2)C2C(=O)N(C)C(=O)C21 (stereo not given) | 43.8% (active) |
| Cc1ccc(C(=O)N/C(=C/c2cccs2)C(=O)NCC2CCCO2)cc1 (stereo not given) | 42.9% (active) |
| CCN(CC)N=Nc1cccc(NC(C)=O)c1 | 0.992% |
| NS(=O)(=O)c1ccc2nc(NC(=O)C3=COCCO3)sc2c1 | -0.051% |
| Cc1ccc(CN2CCN(/N=C/c3cccnc3)CC2)c(C)c1 | 0.311% |
